# Measurements taken from the supplement of paper PMC8728848.
# The sample as a whole holds a higher share of the strongest signals than the screen did.
# B1: CLEC9a (Mus musculus), Q8BRU4 (protein)
# chain: MHAEEIYTSLQWDIPTSEASQKCQSPSKCSGAWCVVTMISCVVCMGLLATSIFLGIKFFQVSSLVLEQQERLIQQDTALVNLTQWQRKYTLEYCQALLQRSLHSGSDCSPCPHNWIQNGKSCYYVFERWEMWNISKKSCLKEGASLFQIDSKEEMEFISSIGKLKGGNKYWVGVFQDGISGSWFWEDGSSPLSDLLPAERQRSAGQICGYLKDSTLISDKCDSWKYFICEKKAFGSCI
# What was measured:
# Experiment in all cases: glycan array binding signal (z-score within array); higher = stronger binding
# Conditions in all cases: glycan notation: IUPAC condensed, linker removed
# Fuc(a1-2)Gal(b1-3)GalNAc = target: Fuc(a1-2)Gal(b1-3)GalNAc
# In short: (§1)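 Arrays were curated from the Consortium for Functional Glycomics database, 3228 in total, and kept only where the protein sequence was available. Binding is expressed as a within-array Z-score. This score was averaged across arrays of the same protein sequence at different concentrations or buffers and across linkers, and negative values can be read as non-binding.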
# Fuc(a1-2)Gal(b1-4)Glc6S = target: Fuc(a1-2)Gal(b1-4)Glc6S
# In short: as §1
# [1] = target: Fuc(a1-2)Gal(b1-4)[Fuc(a1-3)]GlcNAc(b1-2)Man(a1-3)[Fuc(a1-2)Gal(b1-4)[Fuc(a1-3)]GlcNAc(b1-2)Man(a1-6)]Man(b1-4)GlcNAc(b1-4)GlcNAc
# In short: as §1
# [2] = target: Fuc(a1-2)[Gal(a1-3)]Gal(b1-3)GlcNAc(b1-2)Man(a1-3)[Fuc(a1-2)[Gal(a1-3)]Gal(b1-3)GlcNAc(b1-2)Man(a1-6)]Man(b1-4)GlcNAc(b1-4)GlcNAc
# In short: as §1
# [3] = target: Fuc(a1-2)[Gal(a1-3)]Gal(b1-4)Glc
# In short: as §1
# Gal(a1-3)Gal = target: Gal(a1-3)Gal
# In short: as §1
# [4] = target: Gal(a1-4)Gal(b1-3)GlcNAc(b1-2)Man(a1-3)[Gal(a1-4)Gal(b1-3)GlcNAc(b1-2)Man(a1-6)]Man(b1-4)GlcNAc(b1-4)GlcNAc
# In short: as §1
# Gal(b1-3)GalNAc = target: Gal(b1-3)GalNAc
# In short: as §1
# [5] = target: Gal(b1-3)GlcNAc(b1-2)Man(a1-3)[Gal(b1-3)GlcNAc(b1-2)Man(a1-6)]Man(b1-4)GlcNAc(b1-4)GlcNAc
# In short: as §1
# [6] = target: Gal(b1-3)GlcNAc(b1-3)Gal(b1-4)GlcNAc
# In short: as §1
# [7] = target: Gal(b1-3)[Neu5Ac(b2-6)]GalNAc
# In short: as §1
# Gal(b1-4)Glc = target: Gal(b1-4)Glc
# In short: as §1
# [8] = target: Gal(b1-4)GlcNAc(b1-3)[Gal(b1-4)GlcNAc(b1-6)]Gal(b1-4)GlcNAc
# In short: as §1
# [9] = target: Gal(b1-4)GlcNAc(b1-3)[Gal(b1-4)GlcNAc(b1-6)]GalNAc
# In short: as §1
# Gal4S(b1-4)GlcNAc = target: Gal4S(b1-4)GlcNAc
# In short: as §1
# Gal4S6S(b1-4)GlcNAc = target: Gal4S6S(b1-4)GlcNAc
# In short: as §1
# GalNAc(b1-3)Gal = target: GalNAc(b1-3)Gal
# In short: as §1
# Glc(a1-6)Glc(a1-6)Glc = target: Glc(a1-6)Glc(a1-6)Glc
# In short: as §1
# Glc(b1-6)Glc = target: Glc(b1-6)Glc
# In short: as §1
# [10] = target: GlcNAc(a1-4)Gal(b1-4)GlcNAc(b1-3)Gal(b1-4)[Fuc(a1-3)]GlcNAc(b1-3)Gal(b1-4)[Fuc(a1-3)]GlcNAc
# In short: as §1
# [11] = target: GlcNAc(b1-2)[GlcNAc(b1-4)]Man(a1-3)[GlcNAc(b1-2)Man(a1-6)]Man(b1-4)GlcNAc(b1-4)GlcNAc
# In short: as §1
# [12] = target: GlcNAc(b1-3)[GlcNAc(b1-6)]Gal(b1-4)GlcNAc
# In short: as §1
# [13] = target: GlcNAc(b1-4)Gal(b1-4)GlcNAc
# In short: as §1
# [14] = target: GlcNAc(b1-4)GlcNAc(b1-4)GlcNAc
# In short: as §1
# [15] = target: Neu5Ac(a2-3)Gal(b1-3)[Fuc(a1-4)]GlcNAc
# In short: as §1
# [16] = target: Neu5Ac(a2-3)Gal(b1-4)GlcNAc(b1-2)Man(a1-3)[GlcNAc(b1-2)Man(b1-4)GlcNAc(b1-2)Man(a1-6)]Man(b1-4)GlcNAc(b1-4)GlcNAc
# In short: as §1
# [17] = target: Neu5Ac(a2-3)Gal(b1-4)GlcNAc(b1-6)[Neu5Ac(a2-3)Gal(b1-3)]GalNAc
# In short: as §1
# [18] = target: Neu5Ac(a2-3)Gal(b1-4)[Fuc(a1-3)]GlcNAc(b1-3)Gal
# In short: as §1
# [19] = target: Neu5Ac(a2-3)Gal(b1-4)[Fuc(a1-3)]GlcNAc(b1-6)[Neu5Ac(a2-3)Gal(b1-3)]GalNAc
# In short: as §1
# [20] = target: Neu5Ac(a2-3)Gal(b1-4)[Fuc(a1-3)]GlcNAc6S
# In short: as §1
# Neu5Ac(a2-3)GalNAc = target: Neu5Ac(a2-3)GalNAc
# In short: as §1
# Neu5Ac(a2-6)Gal(b1-4)Glc = target: Neu5Ac(a2-6)Gal(b1-4)Glc
# In short: as §1
# [21] = target: Neu5Ac(a2-6)Gal(b1-4)GlcNAc(b1-2)Man(a1-3)[GlcNAc(b1-2)Man(a1-6)]Man(b1-4)GlcNAc(b1-4)GlcNAc
# In short: as §1
# [22] = target: Neu5Ac(a2-8)Neu5Ac(a2-3)[GalNAc(b1-4)]Gal(b1-4)Glc
# In short: as §1
# [23] = target: Neu5Ac(a2-8)Neu5Ac(a2-8)Neu5Ac(a2-8)Neu5Ac(a2-3)[GalNAc(b1-4)]Gal(b1-4)Glc
# In short: as §1
# [24] = target: Neu5Gc(a2-3)Gal(b1-3)[Fuc(a1-4)]GlcNAc
# In short: as §1
# Neu5Gc(a2-6)GalNAc = target: Neu5Gc(a2-6)GalNAc
# In short: as §1
binder,measurement,setting,value
B1,glycan array binding signal (z-score),Fuc(a1-2)Gal(b1-3)GalNAc,0.078
same,glycan array binding signal (z-score),Fuc(a1-2)Gal(b1-4)Glc6S,0.626
same,glycan array binding signal (z-score),[1],2.21
same,glycan array binding signal (z-score),[2],3.03
same,glycan array binding signal (z-score),[3],1.11
same,glycan array binding signal (z-score),Gal(a1-3)Gal,1.37
same,glycan array binding signal (z-score),[4],3.35
same,glycan array binding signal (z-score),Gal(b1-3)GalNAc,-0.657
same,glycan array binding signal (z-score),[5],1.97
same,glycan array binding signal (z-score),[6],1.18
same,glycan array binding signal (z-score),[7],1.89
same,glycan array binding signal (z-score),Gal(b1-4)Glc,-0.825
same,glycan array binding signal (z-score),[8],0.779
same,glycan array binding signal (z-score),[9],1.87
same,glycan array binding signal (z-score),Gal4S(b1-4)GlcNAc,1.88
same,glycan array binding signal (z-score),Gal4S6S(b1-4)GlcNAc,-1.4
same,glycan array binding signal (z-score),GalNAc(b1-3)Gal,0.273
same,glycan array binding signal (z-score),Glc(a1-6)Glc(a1-6)Glc,-0.171
same,glycan array binding signal (z-score),Glc(b1-6)Glc,0.001
same,glycan array binding signal (z-score),[10],0.915
same,glycan array binding signal (z-score),[11],4.01
same,glycan array binding signal (z-score),[12],-1.89
same,glycan array binding signal (z-score),[13],0.714
same,glycan array binding signal (z-score),[14],2.95
same,glycan array binding signal (z-score),[15],-0.871
same,glycan array binding signal (z-score),[16],2.01
same,glycan array binding signal (z-score),[17],-0.1
same,glycan array binding signal (z-score),[18],-1.7
same,glycan array binding signal (z-score),[19],1.35
same,glycan array binding signal (z-score),[20],-0.627
same,glycan array binding signal (z-score),Neu5Ac(a2-3)GalNAc,-1.07
same,glycan array binding signal (z-score),Neu5Ac(a2-6)Gal(b1-4)Glc,0.132
same,glycan array binding signal (z-score),[21],-0.365
same,glycan array binding signal (z-score),[22],0.872
same,glycan array binding signal (z-score),[23],2.43
same,glycan array binding signal (z-score),[24],-0.987
same,glycan array binding signal (z-score),Neu5Gc(a2-6)GalNAc,-0.83
